Pf growth 48h – Primary qHTS for delayed death inhibitors of the malarial parasite plastid, 48 hour incubation; P. falciparum luciferase growth in erythrocytes, 48 h; Potency, µM (titrated, usually from 28.7 µM), for the others: at the top dose activity change, negative = inhibition, usual class: inhibitors; 310,000 tested, 5.9% active; also: potency is read from the fitted curve at half-maximal effect; % is scaled to controls: 0 for no effect and ±100 for the full control effect
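In quantitative HTS format, infected erythrocytes bearing luciferase-reporter parasites were treated for a single generation at 37 C. Luminescence after adding detection reagent served as the growth measure.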
Lassa entry inh – qHTS for Inhibitors of binding or entry into cells for Lassa Virus; Lassa virus pseudotype entry inhibition, cell reporter; Potency, µM (top dose mostly 37.9 µM), without a hit: at the top dose activity change, negative = inhibition, most hits filed as inhibitors; 300,000 tested, 1.2% active; AID 540256, 2011; calls by dose curve; tested in HEK293 cells; also: potency is read from the fitted curve at half-maximal effect; % is scaled to controls: 0 for no effect and ±100 for the full control effect; nearly all actives have a fitted effect of over 50% in size
MARV entry inh – qHTS for inhibitors of binding or entry into cells for Marburg Virus. Marburg virus pseudotyped entry inhibition, cell reporter. Potency, µM (highest dose often 37.8 µM), for the others: at the highest dose activity change, negative = inhibition, actives largely listed as inhibitors. 300,000 tested, 1.8% active; calls by dose curve; tested in HEK293 cells; also: potency is read from the fitted curve at half-maximal effect; % is scaled to controls: 0 for no effect and ±100 for the full control effect
Shiga toxin inh – A qHTS for Small Molecule Inhibitors of Shiga Toxin; 290,000 tested, 9.2% active; AID 2315, 2010; Vero cells, Shiga toxin protein synthesis inhibition reporter; inhibition, % at 38.7 µM; in the data active = inhibition mostly above about 28%, no sharp cut-off; inactive = mostly below about 43%; also: 0% is about no effect
CHX counter – Cycloheximide Counterscreen for Small Molecule Inhibitors of Shiga Toxin | cell reporter, cycloheximide protein synthesis inhibition counterscreen | max response, % | 300,000 tested, 12% active; in the data active = max response mostly above about 13%, no sharp cut-off; inactive = mostly below about 14%; also: read at 38.3 µM for the half of the compounds with a filed dose; 0% is about no effect
Pf growth 96h – Primary qHTS for delayed death inhibitors of the malarial parasite plastid, 96 hour incubation; P. falciparum luciferase reporter growth, 96 h; Potency, µM (highest dose often 28.7 µM), inactives show top-dose activity change, negative = inhibition, most hits filed as inhibitors; 320,000 tested, 6.9% active; also: potency is read from the fitted curve at half-maximal effect; % is scaled to controls: 0 for no effect and ±100 for the full control effect
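Infected RBCs, 2% Hct / 0.05% parasitemia final; luciferase-reporter P. falciparum; cpd 96 h, 37 C, 5% CO2; luciferase detection reagent; luminescence.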
An asterisk follows results filed as active; i = inactive; u = inconclusive; x = no result given; [ ] = dose if it differs, or a comment. Shown are actives, neighbours in structure and some others; about 19% of the full set was active somewhere. Unless noted, calls follow the shape of the dose curve; as a rule, active = well fitted inhibition curve with a large enough effect; inconclusive = small, poorly fitted or top-dose-only effect, or another doubt; inactive = no such curve, though single readings can be large or run the other way.

SMILES	Pf growth 48h	Lassa entry inh	MARV entry inh	Shiga toxin inh	CHX counter	Pf growth 96h
COc1ccc2[nH]c(C(=O)NCc3ccccc3)c(C)c2c1	27.5%	u	u	23.3	15.0	18.8%
Cc1cccc(-c2cc(C(=O)Nc3cccnc3)c3ccccc3n2)c1	u	-28.5%	-25.1%	-31.3	9.7	u
COc1ccc(OC)c(N2C(=O)CCCC2=O)c1	37.5%	-0.7%	-7.3%	-3.0	-5.0	34.7%
CCOC(=O)c1c(N)sc(C(=O)OCCOC)c1C	92.6%	-9.6%	-14.2%[46.1 µM]	59.2*	34.7*	151.8%
COc1ccc(CNCc2cc(Cl)ccc2O)cc1	9.28µM*	x	x	x	x	13.1µM*
Cc1cc(C)n(-c2ccc(Cl)c(C(=O)O)c2)n1	72.7%	6.4%[46.1 µM]	9.8%[46.1 µM]	45.9	44.0*	21.4%
CC(C)[C@H](NC(=O)NC1CCCC1)C(=O)O	3.5%	-1.4%	2.9%	-11.0	-0.8	x
COc1ccc(N(CC(=O)Nc2cccc(F)c2)S(=O)(=O)c2c(C)[nH]c(=O)[nH]c2=O)cc1	-1.1%	x	x	3.3	-0.8	0.0%
COc1cc([N+](=O)[O-])cc(/C=N/NC(=O)c2ccc(C)nc2)c1O	32.6%	u	u	-12.2	9.0	u
CCCCCCOC(=O)C[N+](C)(C)CCOC1CC2CCC1(C)C2(C)C (stereo unspecified)	1.65µM*	13.0%	12.4%	17.3	19.3*	0.738µM*
COc1ccc(CNC(=O)c2ccc(CNc3c(NC4CCCCC4)c(=O)c3=O)cc2)cc1	14.0%	4.5%	u	35.7	45.6*	u
O=C(NCc1ccccc1)c1ccc(NC(=O)c2nsc3ccccc23)cc1	x	-19.3%[46.1 µM]	x	x	x	x
CCc1ccc(NC(=O)N(C2CCCCC2)C(C)c2cccnc2)cc1 (stereo unspecified)	x	4.1%	u	80.0	33.4*	42.9%
COc1ccccc1C(CNC(=O)CCNC(=O)c1ccccc1Cl)N1CCCC1 (stereo unspecified)	u	7.2%	-9.2%[46.1 µM]	x	x	0.1%
CCc1sc(C(=O)Nc2ccc(F)cc2C)cc1C	0.0%	u	27.9%	74.1*	15.3*	26.3%
Cc1nnc(NC(=O)CCn2c(=O)oc3ccccc32)s1	9.2%	-1.5%	-4.0%[46.1 µM]	43.3	5.8	46.6%
COc1ccc(-c2cn3c(n2)sc2cc(C(=O)Nc4cc(OC)cc(OC)c4)ccc23)cc1	x	10.8%[46.1 µM]	x	x	x	x
CC(C)c1nc2cc(C(=O)N(C)Cc3ccc(F)cc3)ccc2o1	8.8%	u	3.5%	80.3*	42.5*	u
CCN(CC)c1ccc2c(C)c(CO)c(=O)oc2c1	u	7.2%[46.1 µM]	26.0%[46.1 µM]	27.9	13.9	31.5%
Cc1cc(C(=O)O)ccc1-c1ccc(CO)o1	6.2%	27.6%[46.1 µM]	u	34.1	7.1	u
NC(C(=O)O)c1ccc(O)cc1 (stereo unspecified)	6.6%	x	x	x	x	4.9%
COc1ccc(NC(=O)Nc2ccc(C(C)C)cc2)cc1	26.7%	9.5%[46.1 µM]	-27.3%[46.1 µM]	58.0*	18.7*	47.6%
O=CN1CCCN(Cc2nc(-c3cccc(Cl)c3)no2)CC1	86.9%	x	x	23.7	28.3*	2.9%
O=C(/C=C/c1ccc2c(c1)OCO2)Nc1nc(-c2ccc(F)cc2F)cs1	0.7%	17.8%	3.1%	-17.8	-4.7	u
N#CC1=C(N)N2C(=C(C#N)C1c1ccc(Br)cc1)Nc1ccccc12 (stereo unspecified)	u	u	9.2µM*	6.2	7.1	9.28µM*
SMILES	Pf growth 48h	Lassa entry inh	MARV entry inh	Shiga toxin inh	CHX counter	Pf growth 96h
O=S1(=O)C=C(SCCN2CCCCC2)c2ccccc21	-26.5%	1.3%	-2.8%	37.0*	25.6*	5.2%
Cc1cccc(C(=O)N/C(=C\c2ccco2)C(=O)N2CCCCCC2)c1	-14.1%	-17.4%[46.1 µM]	-26.1%[46.1 µM]	25.6	5.3	u
COc1ccccc1C(=O)Nc1ccc(S(=O)(=O)NC2=NCCCCC2)cc1	-25.6%	-24.5%[46.1 µM]	-19.1%[46.1 µM]	-4.1	-3.0	u
O=C(Nc1ccc(F)cc1)C1CCN(c2nc3ccccc3n3cccc23)CC1	x	19.8%[46.1 µM]	x	x	x	x
CC1CC(C)CN(C(=O)c2ccc3c(=O)n(Cc4ccc5c(c4)OCO5)c(=S)[nH]c3c2)C1 (stereo unspecified)	-5.1%	4.3%	17.2%	-13.4	-2.3	7.38µM*
COc1ccccc1OCc1ccc(C(=O)N2CCCCC2)o1	6.7%	10.0%	-15.8%[46.1 µM]	26.0	12.8*	u
CCc1ccc2c(CN3CCN(S(=O)(=O)c4cccs4)CC3)cc(=O)oc2c1	u	2.51µM*	u	-11.9	-2.5	u
COc1ccc(CCCc2nnc(SCC(=O)Nc3nc(C)cs3)n2C)cc1	10.4µM*	1.8%	2.0%	-12.0	-2.6	x
Cc1ccc(OCC(=O)NNC(=O)C2CCC2)cc1C	19.7%	x	x	x	x	19.5%
Cc1nn(C)c(C)c1CN(C)C(=O)c1cc2nc(-c3ccco3)cc(C(F)(F)F)n2n1	u	-1.2%	-8.8%	-10.6	-3.4	u
CC1=C(C)CC2C(C1)C(=O)c1ccc(Br)cc1S2(=O)=O (stereo unspecified)	-7.8%	x	x	x	x	37.5%
Cc1ccc(Cn2cccc(NS(C)(=O)=O)c2=O)cc1	3.2%	u	18.0%	-1.5	-2.2	68.4%
CSc1ncccc1C(=O)Nc1nc2ccc(Oc3ccccc3)cc2s1	46.0%	5.8%	-19.1%	55.6*	15.1*	62.2%
S=C(NCc1ccco1)Nc1ccc(Cl)cc1	43.3%	-12.7%	-17.3%	15.6	15.5*	45.2%
CCc1nn(CC(=O)N2CCC(C(N)=O)CC2)c(=O)c2cc3occc3n12	18.4%	x	x	7.4	-9.7	2.5%
OCCC1CN(CC2CC2)CCN1Cc1ccc(F)c(F)c1 (stereo unspecified)	35.2%	7.6%	5.4%	-4.5	0.9	13.1µM*
COc1ccc(-c2noc(-c3ccccc3-c3ccccc3)n2)cc1OC	u	-23.0%	-8.0%	5.6	3.5	27.0%
CC(C)CNCC(=O)N1c2ccccc2Sc2ccccc21	u	-5.5%	u	-14.6	-2.0	u
COc1ccc(CCNC(=O)CN2C(=O)c3cccc4cccc(c34)C2=O)cc1OC	12.4%	x	x	-2.7	-2.8	10.4µM*
Cc1ccc(C(=O)/C=C/Nc2ccc([N+](=O)[O-])cc2Br)cc1	112.0%	u	-0.3%[46.1 µM]	77.0*	67.3*	215.2%
Cc1ccc(C2(C)NC(=O)N(CC(=O)NCc3cccc(Cl)c3)C2=O)cc1 (stereo unspecified)	u	x	x	-19.5	-6.4	-2.9%
Cc1nc(-c2ccccc2)sc1-c1nc(-c2cccnc2)ncc1S(=O)(=O)c1ccccc1	u	-7.4%	-13.9%	-8.0	-1.6	u
CCn1c(NC(C)=O)nc2ccccc21	18.5%	1.1%	-7.3%	-3.0	-3.3	u
c1cc2c(cc1-c1cnc3n1CCC3)OCCO2	31.2%	17.4%	17.2%	86.9*	15.8	x
COc1ccc(C2(C)CC(C)(C)Nc3ccccc32)cc1 (stereo unspecified)	u	1.9%[46.1 µM]	u	x	-0.3	-30.0%

Source: PubChem
